Test results from PubChem BioAssay (NCI).
This is part of a sample that, as a whole, favours compounds with a hit. Of some 83,000 tested, about 20% had one in any assay.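 Percent growth is the endpoint: 0 to 100 indicates growth inhibition (40 means 60% inhibition), 0 means no net growth, and negative values indicate cell death.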 Values without a mark were called inactive. Active and inactive are the calls of the source. Rule for the calls: active = growth percent below 10; inactive = the rest.

Tests used:
Experiment in all cases: NCI-60 one-dose screen, 48 h (100 = growth as untreated, 0 = no growth, -100 = all killed)
Details in all cases: 10 µM unless noted
NCI-H23 lung = tested on: NCI-H23 lung
NCI-H226 lung = tested on: NCI-H226 lung
NCI-H322M lung = tested on: NCI-H322M lung
HOP-62 NSCLC = tested on: HOP-62 NSCLC
NCI-H460 lung = tested on: NCI-H460 lung
HOP-92 NSCLC = tested on: HOP-92 NSCLC
A549/ATCC NSCLC = tested on: A549/ATCC NSCLC
786-0 renal = tested on: 786-0 renal
COLO 205 colon = tested on: COLO 205 colon
DU-145 prostate = tested on: DU-145 prostate
K-562 leukemia = tested on: K-562 leukemia
MALME-3M melanoma = tested on: MALME-3M melanoma
MDA-MB-231 breast = tested on: MDA-MB-231 breast
RXF 393 renal = tested on: RXF 393 renal
SF-268 CNS = tested on: SF-268 CNS
SF-295 CNS = tested on: SF-295 CNS
SF-539 CNS = tested on: SF-539 CNS
UACC-257 melanoma = tested on: UACC-257 melanoma
M14 melanoma = tested on: M14 melanoma
NCI-H522 lung = tested on: NCI-H522 lung

Compound | growth (NCI-H23 lung) | growth (NCI-H226 lung) | growth (NCI-H322M lung) | growth (HOP-62 NSCLC) | growth (NCI-H460 lung) | growth (HOP-92 NSCLC) | growth (A549/ATCC NSCLC) | growth (786-0 renal) | growth (COLO 205 colon) | growth (DU-145 prostate) | growth (K-562 leukemia) | growth (MALME-3M melanoma) | growth (MDA-MB-231 breast) | growth (RXF 393 renal) | growth (SF-268 CNS) | growth (SF-295 CNS) | growth (SF-539 CNS) | growth (UACC-257 melanoma) | growth (M14 melanoma) | growth (NCI-H522 lung)
COC(=O)[C@@H](C)C[C@H](Cc1ccccc1)NC(=O)c1nc([C@@H](C[C@H](C(C)C)N(C)C(=O)[C@@H](NC(=O)[C@H]2C[C@H](O)CCN2C)C(C)C)OC(C)=O)sc1C(C)C | 23.8% | -35.5% (active) | 26.5% | 1.87% (active) | 2.31% (active) | 25% | 10.7% | 3.94% (active) | -65.9% (active) | -4.78% (active) | 5.9% (active) | 28.4% | 3.71% (active) | 18.9% | 13.8% | -16.8% (active) | -36.9% (active) | 66.1% | -22.4% (active) | –
O=C(CCCCCCC(=O)Nc1ccc(N(CCCl)CCCl)cc1)NO | 29.2% | 59.4% | 69.4% | 23.8% | – | 17.4% | 27.4% | 22.9% | 29.5% | 29% | 32.6% | 19.2% | 85.8% | -4.05% (active) | 11.6% | 32.7% | 31.1% | 18.6% | 42.5% | 23.8%
Cc1ccc(S(=O)(=O)C(Cl)(Cl)Cl)cc1 | 98.3% | 80.4% | 105% | 90.2% | – | 82.3% | 77.2% | 88.5% | 99.4% | 109% | 93.3% | 92.5% | 95.8% | 102% | 97.5% | 91.1% | 99.9% | 86.1% | 94.6% | 76.2%
COc1ccc(/C=C\c2cc(OC)c(OC)c(OC)c2)cc1OCC(=O)Nc1nc2ccc(C(F)(F)F)cc2s1 | 40.1% | 45.8% | 64.7% | 45.4% | 7.6% (active) | 46.6% | 27.1% | 83.2% | 95.3% | 0.679% (active) | 16% | 43.8% | 12.8% | -4.84% (active) | 43% | – | -18.6% (active) | 50% | 22.3% | –
CN1C(=O)C23CC4(C56CC78SSC(CO)(C(=O)N7C5Nc5ccccc56)N(C)C8=O)c5ccccc5NC4N2C(=O)C1(CO)SS3 (centres undefined) | -72.9% (active) | -100% (active) | -94.5% (active) | -86.4% (active) | -89.4% (active) | -99% (active) | -88.5% (active) | -97.4% (active) | -87.8% (active) | -100% (active) | -30.3% (active) | -76.7% (active) | -94.1% (active) | – | -97.8% (active) | -93.8% (active) | -86.4% (active) | -94.9% (active) | -83.3% (active) | –
Cc1c(C)c([N+](=O)[O-])c(C)c(C)c1[N+](=O)[O-] | 112% | 100% | 121% | 109% | 113% | 135% | 91.5% | 103% | 119% | 108% | 102% | 138% | 108% | 112% | 100% | 101% | 108% | 99.5% | 115% | –
C[C@]12CCc3sc(-c4ccccc4O)nc3C1=CC[C@@H]1[C@@H]2CC[C@]2(C)C(=O)CC[C@@H]12 | 103% | 108% | 101% | 98.9% | 108% | 115% | 103% | 102% | – | 107% | 95.8% | 102% | 103% | 107% | 100% | 100% | 105% | 107% | 106% | –
CCOC(=O)N[C@H]1CCc2c(Br)c(OC)c(OC)c(OC)c2-c2ccc(SC)c(=O)cc21 | 31.2% | 10.3% | 35.3% | 34.9% | -7.92% (active) | -4.54% (active) | 20.9% | 9.3% (active) | 5.51% (active) | -19.5% (active) | 5.89% (active) | 35.1% | -7.24% (active) | 12.8% | 17.5% | 10.8% | -31.9% (active) | 67.5% | 0.572% (active) | –
